Assay outcomes deposited in PubChem BioAssay by several laboratories.
MsrA inh = bovine MsrA enzyme inhibitors, primary screen, biochemical, absorbance, HTS; Methionine sulfoxide reductase A (Bos taurus); purified bovine MsrA, absorbance read-out; inhibition, % at 15.5 µM; hit rate 0.75% among 360,000; AID 651718, 2012; in the data active means inhibition above about 4.5%
SMARCA2 act = SMARCA2 (BRM) function activators, primary screen, cell-based, luminescence, high throughput; MG213 cells, MMTV-luciferase reporter, dexamethasone, overnight; activation, % at 9.1 µM; hit rate 1% among 370,000; in the data active means activation above about 7.8%
ABCB6 inh 2 = ABCB6 transporter inhibitors, primary screen, K562-ABCB6 cells, flow cytometry, MLPCN library; ATP-binding cassette sub-family B member 6 (Homo sapiens), Q9NP58; K562-ABCB6 porphyrin accumulation, 1 h; hits give low values; fluorescence ratio to DMSO, % at 10 µM; hit rate 0.19% among 360,000; AID 602162, 2011;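 active means fluorescence ratio to DMSO below 75%, the collection mean minus 3 SD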;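 further: signal is porphyrin accumulated inside mitochondria; lower ratio means ABCB6 inhibition with less porphyrin fluorescence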
bovine MsrA act = bovine MsrA enzyme activators, primary screen, biochemical, absorbance, HTS; hit rate 0.3% among 360,000; AID 602163, 2012; purified bovine MsrA, absorbance read-out; Methionine sulfoxide reductase A (Bos taurus); activation, % at 10.6 µM; in the data active means activation above about 7.5%
SMARCA2 conf = SMARCA2 (BRM) function activators, confirmation, cell-based, luminescence, triplicate | shares compounds with SMARCA2 act | MG213 cells, MMTV-luciferase with dexamethasone, overnight; MG213 cells expressing E1A, Rb sequestered; DMSO wells 0%, reference activator 100% | activation, % at 9.1 µM | hit rate 30% among 3,500;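 active means activation above its plate's cutoff, the mean activation of tested wells plus 3 SD, cut at about 7.9% in these data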
VP16 Luc act = GAL4-VP16 luciferase reporter activation, counter-screen for SMARCA2 (BRM) activator project, cell-based, pG5luc, luminescence, high throughput; shares compounds with SMARCA2 act; HEK293 GAL4-VP16 pG5luc reporter; scaled: DMSO wells 0%, SAHA wells 100%; activation, % at 9.1 µM; hit rate 41% among 3,500; AID 686939, 2013;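 active means activation above the solvent-only control well mean plus 3 SD, averaged across control plates, cut at about 5.2% in these data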
A number is an active result; – = inactive; · = no result given. An excerpt weighted towards active compounds, which were near 2.1% of everything screened.

SMILES | MsrA inh | SMARCA2 act | ABCB6 inh 2 | bovine MsrA act | SMARCA2 conf | VP16 Luc act
Cn1c(C(=O)OCC(=O)NCc2ccco2)cc2sccc21 | – | 14 | – | – | – | –
O=C(CN(c1cccc([N+](=O)[O-])c1)S(=O)(=O)c1ccccc1)N(Cc1ccccc1)Cc1ccccc1 | – | 9.9 | – | – | – | –
O=C(CSc1nnc(-c2ccco2)o1)c1ccccc1Cl | – | 9.3 | – | – | – | –
COc1cccc(-c2cc(C(=O)NCc3ccco3)no2)c1 | – | 8.4 | – | – | – | 11
N#CC(Cc1cccs1)c1nc2ccccc2[nH]1 (stereo not drawn) | – | 8.6 | – | – | – | –
O=C(CSc1nnc(-c2ccccc2)n1-c1ccccc1)Nc1cccc2ccccc12 | · | – | · | · | · | ·
Cn1cc(-c2cccc3nncn23)cn1 | – | – | – | – | · | ·
Cc1ccc(-c2nnc(-c3cccs3)o2)cc1 | – | 10.0 | – | – | 8.2 | 9.2
CC(C)N(Cc1cn(Cc2ccccc2)nn1)S(=O)(=O)c1ccc(F)cc1Br | · | 8.7 | · | · | – | –
CCCSc1nnc(NC(=O)Nc2ccc(C)cc2)s1 | – | 8.0 | – | – | – | –
CCC(=O)Nc1ccc(N2CCC(C)CC2)cc1 | – | 9.6 | – | – | – | –
C=C1C(=O)[C@]23C[C@H]1CCC2[C@]1(C)C(=O)CC[C@@](C)(C(=O)O)C1C[C@@H]3O (stereo partly drawn) | – | 31 | – | – | 47 | –
COc1ccc(CSc2nnc(SCC(=O)Nc3ccccc3-c3ccccc3)s2)cc1 | · | – | · | · | · | ·
CN(c1cccnc1)c1ccc(NC(=O)Cc2c[nH]c3ccccc23)cc1-c1ccc(F)c(F)c1 | – | – | · | · | · | ·
O=C(N/N=C/c1ccc(Cl)cc1Cl)c1n[nH]c2c1CCCC2 | – | 9.5 | – | – | – | 8.0
COC(=O)[C@]12C[C@H](CC(=O)N3CCN(C(=O)C4CC4)CC3)C(=O)N(Cc3ccco3)C1=C[C@H](COCc1ccccc1)O[C@@H]2C | · | – | · | · | · | ·
CN(C)[C@H]1CCN(c2cccc3c2S(=O)(=O)N(C2CC2)CCCO3)C1 | · | – | · | · | · | ·
COc1cccc(-n2c(CN3CCN(Cc4ccccc4)CC3)nc3ccc([N+](=O)[O-])cc3c2=O)c1 | – | 12 | · | · | – | –
COc1ccc(N2CCN(C(=O)CN(C)S(=O)(=O)c3cnc[nH]3)CC2)cc1 | – | 10.1 | – | – | – | –
O=C(c1cc2ccccc2oc1=O)N1CCOCC1 | – | 8.0 | – | – | 15.2 | –
COC(=O)[C@]12C[C@H](CC(=O)NCc3cccs3)C(=O)N(Cc3ccco3)C1=C[C@H](C1CCCC1)O[C@@H]2C | · | – | · | · | · | ·
COc1ccc(COC(=O)N/N=C/c2cccs2)cc1 | – | 9.3 | – | – | – | –
CN1CCCC1CCNc1ccc2oc3ccccc3c(=O)c2c1 (stereo not drawn) | – | – | · | · | · | ·
Nc1ccc(C(=O)N/N=C/c2ccc(N3CCOCC3)s2)cc1 | – | – | – | – | · | ·
Cc1ccccc1CS(=O)(=O)Cc1ccc(C(=O)Nc2c(C)cccc2C)o1 | · | – | · | · | · | ·
SMILES | MsrA inh | SMARCA2 act | ABCB6 inh 2 | bovine MsrA act | SMARCA2 conf | VP16 Luc act
O=C(OC12CCCN(C1)/C(=C/c1ccc(Cl)cc1)C2)c1ccccc1 (stereo not drawn) | · | – | · | · | · | ·
O=C(c1cc(-c2ccc(Cl)c(Cl)c2)on1)N1CCCCCC1 | – | – | – | – | · | ·
CCc1c(C)nc2cc(-c3ccc(OC)cc3)[nH]n2c1=O | – | 8.9 | – | – | 10.9 | 10.6
COc1ccc2c(C(c3ccccc3O)C3CCCN3S(=O)(=O)c3ccc(C)cc3)cn(C)c2c1 (stereo not drawn) | · | – | · | · | · | ·
CCOC(=O)c1nc2ccccc2c(=O)[nH]1 | – | 9.3 | – | – | – | –
O=C(CSc1nc2ccccc2n1Cc1ccccc1Cl)NN=C/C(Br)=C/c1ccccc1 | · | – | · | · | · | ·
CN(CCc1ccccn1)C(=O)c1ccc(Sc2ccccc2Cl)c([N+](=O)[O-])c1 | · | – | · | · | · | ·
O=C(CSc1nnc(-c2cccs2)n1Cc1ccco1)Nc1ccc(OCc2ccccc2)cc1 | · | – | · | · | · | ·
COc1ccc(/C=N/Nc2cc(C)nc3c(C)cccc23)cc1 | – | 9.1 | – | – | 32 | –
O=S1(=O)CC(N2CCN(CCO)CC2)CN1Cc1ccc(F)cc1 (stereo not drawn) | – | 8.1 | – | – | – | –
CCOC(=O)c1ccc(/C=C2/C=C(c3ccccc3)N(c3ccc(Cl)c(C(=O)O)c3)C2=O)cc1 | – | 12 | – | – | – | –
Cc1nc2ccccc2c2oc(C(=O)NCCCN3CCCC(C)C3)cc12 (stereo not drawn) | – | – | – | – | · | ·
O/N=C(/CCc1ccccc1)c1ccc2c(c1)OCCO2 | – | 12 | – | – | 12 | 12
O=C(NCCc1ccccc1)C1CCN(C(=O)c2ccc(F)cc2)CC1 | – | – | – | – | · | ·
CCOc1ccc(-c2ccc(SCC(=O)NC3CCCCC3)nn2)cc1 | – | 8.5 | – | – | – | 8.9
CCN(CC)CCNc1ccc(C)c2sc3ccc(O)cc3c(=O)c12 | – | 8.4 | – | – | 18.2 | –
O=C(Nc1ccc2c(c1)oc1ccccc12)c1ccc2c(c1)OCO2 | – | 8.9 | – | – | – | –
CCOC(=O)C1=CC[C@@H](c2cccc(Br)c2)N(S(=O)(=O)c2ccc(F)cc2)[C@H]1c1cccc(Cl)c1 | – | – | · | · | · | ·
COc1ccc(N(C(=O)c2ccncc2)S(=O)(=O)c2ccc(Cl)cc2)cc1 | · | · | – | – | · | ·
COc1ccc(C(NC(=O)c2ccco2)c2ccc(OC)c(OC)c2)cc1OC | – | 9.0 | – | – | – | –
O=C(/C=C/c1cccs1)Nc1ccc(N2CCOCC2)c(S(=O)(=O)Nc2ccccc2Cl)c1 | – | – | – | – | · | ·
CCCC(=O)OC12CCCN(C1)/C(=C/c1cccc(OC)c1)C2 (stereo not drawn) | · | – | · | · | · | ·
COc1ccc(OC)c(/C=C/C(=O)Nc2ccc(OC)nc2)c1 | – | – | – | – | · | ·
O=C(Nc1ccc(Br)cc1Cl)c1cnccn1 | – | 9.4 | – | – | 12 | –
O=C(c1cc(-c2ccc(Cl)cc2)on1)N1CCCCCC1 | – | 10 | – | – | 8.1 | 9.2
Cc1cc(NC(=O)c2ccccc2[N+](=O)[O-])ccc1Br | – | 8.2 | – | – | 13.1 | 6.3
Cc1ccc(-c2cnc3ccccc3n2)cc1C | – | 8.2 | – | – | – | 9.4
CCOC(=O)C(Nc1ccc2ccccc2c1)C(=O)OCC | – | 8.3 | – | – | 7.9 | –
